Screening results (PubChem BioAssay)
Rows were chosen to be rich in hits. Some 31% of all compounds tested hit in one or more screens of this group.
CYP2C9 activ: increases human cytochrome P450 2C9 activity; recombinant CYP2C9, luciferin-H conversion, luminescence; stronger effect = higher value; factor 1 = untreated enzyme, 0 = blocked; activation factor at 5 µM; 96,000 compounds, 1.4% hits;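 active = activation factor of 2 or more for CYP2C9 at a 5 µM dose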;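 note: 0 = sulfaphenazole-blocked wells and 1 = vehicle-only wells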
Target sequence (P11712 whole entry, looked up): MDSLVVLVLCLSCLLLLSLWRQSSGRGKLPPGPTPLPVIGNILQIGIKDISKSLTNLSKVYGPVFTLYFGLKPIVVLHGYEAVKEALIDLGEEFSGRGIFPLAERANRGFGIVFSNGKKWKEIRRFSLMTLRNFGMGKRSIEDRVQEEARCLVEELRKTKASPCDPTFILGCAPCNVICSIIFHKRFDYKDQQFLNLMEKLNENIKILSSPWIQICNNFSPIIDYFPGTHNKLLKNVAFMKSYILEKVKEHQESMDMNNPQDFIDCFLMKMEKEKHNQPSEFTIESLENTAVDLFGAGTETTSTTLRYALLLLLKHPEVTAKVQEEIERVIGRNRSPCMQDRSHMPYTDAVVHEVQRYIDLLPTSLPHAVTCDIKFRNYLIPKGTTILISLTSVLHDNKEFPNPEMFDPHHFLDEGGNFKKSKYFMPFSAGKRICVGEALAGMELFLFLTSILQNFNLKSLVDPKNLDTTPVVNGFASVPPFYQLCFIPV
CYP2C19 act: increases human CYP2C19 enzyme activity. recombinant CYP2C19, luciferin-H EGE luminescence; stronger effect = higher value; 0 = fully inhibited enzyme, 1 = untreated enzyme. activation factor at 5 µM. 96,000 tested, under 10 active. AID 1025;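 active = activation factor of at least 2 at 5 µM in the primary screen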;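 note: 0 = wells with 2.5 mM tranylcypromine and 1 = vehicle-only wells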
CYP2C9 inhib: human CYP2C9 inhibition. 96,000 compounds, 20% hits. inhibition, % at 5 µM. P11712. CYP2C9 Supersomes, luciferin-H conversion, luminescence;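 active = blocking of liver enzyme CYP2C9 beyond about 50% at 5 µM, limit read from the data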
CYP2C19 inh: inhibitors of human CYP2C19 | CYP2C19 Supersomes, luciferin-H EGE luminescence, 30 min | AID 778 | 96,000 compounds, 21% hits | inhibition, % at 5 µM | P33261;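 active = CYP2C19 inhibition above a set limit at 5 µM in the primary screen, cut at about 50% in these data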;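 note: plate controls were negative control wells for no effect and 2.5 mM tranylcypromine positive control for full effect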
Active calls of the source: *.

SMILES | CYP2C9 activ | CYP2C19 act | CYP2C9 inhib | CYP2C19 inh
O=C(CN1CCN(c2ccccn2)CC1)Nc1ccc(F)cc1 | 0.3 | 0.4 | 73* | 61*
COc1ccc(N2C(=O)C3CCCN3C2c2ccccc2)cc1 (stereo not given) | 0.9 | 1 | 6 | 4
COc1ccc(NC(=O)CCc2nc(-c3ccccc3F)no2)cc1 | 0.3 | 0.2 | 69* | 78*
COC(=O)c1ccc(C(=O)OC)c(NC(=O)CN2CCN(c3ccccc3OC)CC2)c1 | 0.8 | 0.8 | 17 | 20
COC(=O)c1ccc(NS(=O)(=O)c2cccc3cccnc23)cc1 | 0.9 | 1.1 | 8 | -5
CCOC(=O)/C=C1\SCC(=O)N1CC(=O)NC1CCCCC1 | 1 | 0.3 | 3 | 67*
Cc1ccc(-c2nnn(CC(=O)N(CC(=O)NC3CCCC3)c3cnc4ccccc4c3)n2)o1 | 0.2 | 0.6 | 77* | 44
CCCOc1ccc2oc(=O)c3c(c2c1)CCCN3C(=O)CN1CCN(c2ncccn2)CC1 | 0.3 | 0.4 | 65* | 63*
CC(C)(C)NC(=O)Cn1c(-c2nonc2N)nc2ccccc21 | 0.2 | 0.4 | 76* | 62*
O=C(CN1CCN(c2ccccc2F)CC1)c1ccc2cc[nH]c2c1 | 0.7 | 0.8 | 31 | 24
O=C(NCCN1C(=O)C2C3C=CC(C3)C2C1=O)Nc1ccccc1O (stereo not given) | 0.8 | 0.2 | 17 | 77*
CCOC(=O)C1=C(C)NC(=O)NC1c1cccnc1 (stereo not given) | 1.1 | 1 | -6 | 3
CC(=O)Nc1ccc(-c2nc3c(C)cccc3[nH]2)cc1 | 0.9 | 0.8 | 8 | 15
O=C(CN1CCN(c2ncc(C(F)(F)F)cc2Cl)CC1)NCCNc1ncc(C(F)(F)F)cc1Cl | 1 | 1 | 0 | -2
O=C(Nc1ccccc1C(=O)NCc1cccnc1)c1ccco1 | 0.5 | 0.2 | 54* | 78*
O=C1C(Cl)=C(N2CCCCC2)C(=O)N1c1ccccc1Cl | 0.7 | 0.7 | 32 | 32
Cc1cccc(CN(C)CCc2ccccn2)c1 | 1.1 | 0.8 | -5 | 21
Nc1c(C(=O)Nc2ccc(Cl)cc2)oc2ccccc12 | 0.4 | 0.5 | 63* | 54*
O=C(COc1ccccc1O)Nc1ccc(Cl)cc1 | 0.4 | 0.1 | 60* | 88*
COc1ccc(NC(=O)CSc2ccc3c4c(cccc24)C(=O)c2ccccc2-3)cc1 | 0.2 | 0.7 | 84* | 28
COc1cccc(C(=O)CSc2nnnn2C2CCCCC2)c1 | 0.3 | 0.6 | 68* | 40
CC(=O)Nc1ccc(N/C=C/C(=O)c2ccc(C)o2)cc1 | 1.1 | 0.8 | -12 | 15
O=C1C2C3CCCC3=C3CCCC3C2C(=O)N1c1ccccc1 (stereo not given) | 0.7 | 0.7 | 35 | 33
O=C(Nc1cccc(O)c1)c1ccc(Br)cc1 | 0.7 | 0.5 | 29 | 52*
CC(Oc1ccccc1)C(=O)Nc1ccccc1O (stereo not given) | 0.1 | 0.1 | 87* | 87*
SMILES | CYP2C9 activ | CYP2C19 act | CYP2C9 inhib | CYP2C19 inh
CC(=O)C(Sc1nc(NC(C)(C)C)nc(N(C)C)n1)C(C)=O | 0.9 | 0.8 | 13 | 24
Cc1cccc(OCCNC(=O)c2ccc(Oc3ccc(C(F)(F)F)cc3[N+](=O)[O-])cc2)c1 | 0.5 | 0.5 | 50 | 49
COc1ccc(OC)c(NC(=O)CSc2nnc(Cc3cccn3C)n2-c2ccc(F)cc2)c1 | 0.5 | 0.3 | 54* | 73*
COc1ccccc1NC(=O)CN1C(=O)C2(OCCCO2)c2ccccc21 | 0.3 | 0.2 | 70* | 80*
COCC(=O)N1CCC(n2nnc3cc(F)ccc32)CC1 | 1 | 1 | 1 | 2
c1ccc2[nH]c(SCCN3CCOCC3)nc2c1 | 1 | 0.4 | 3 | 59*
CCCNS(=O)(=O)c1cccc(C(=O)NC2CCCc3ccccc32)c1 (stereo not given) | 0.1 | 0.2 | 89* | 78*
O=C(NNC(=O)c1ccccc1-n1cccc1)c1ccc(Cl)c(Cl)c1 | 1.5 | 0.5 | -49 | 50*
Cc1cc(NC(=O)c2cc(-c3ccc(C)s3)nc3ccccc23)no1 | 0.1 | 0.3 | 86* | 67*
COc1ccc(Cl)cc1Nc1nc(NCCO)nc(N2CCCC2)n1 | 0.4 | 0.4 | 59* | 57*
CCOc1ccc(CCNS(=O)(=O)c2cccc3nsnc23)cc1OCC | 0.4 | 0.1 | 57* | 86*
O=C(Nn1cnc2ccccc2c1=O)C1CCCCC1 | 0.8 | 0.9 | 16 | 7
COc1ccc(OCCN2CCN(C3CC(=O)N(CCC(C)C)C3=O)CC2)cc1 (stereo not given) | 1 | 0.7 | 3 | 25
